# Measured values: PMC7862700, “An all-to-all approach to the identification of sequence-specific readers for epigenetic DNA modifications on cytosine”
# Legend:
# Test in all cases: DAPPL (digital affinity profiling via proximity ligation, sequencing); 10 mM Tris-HCl pH 7.5, 50 mM NaCl, 1 mM DTT, 4% glycerol, room temperature, 30 min; GST-TFs on glutathione beads, 16-mer random dsDNA library, 0.1% formaldehyde crosslink after washing; high values mean tight binding
# FLI1 = target: T1, FLI1 (Homo sapiens, UniProt Q01543 1-452); settings: protein: recombinant; tags: N-terminal GST; dsDNA, one strand shown
# T1 sequence: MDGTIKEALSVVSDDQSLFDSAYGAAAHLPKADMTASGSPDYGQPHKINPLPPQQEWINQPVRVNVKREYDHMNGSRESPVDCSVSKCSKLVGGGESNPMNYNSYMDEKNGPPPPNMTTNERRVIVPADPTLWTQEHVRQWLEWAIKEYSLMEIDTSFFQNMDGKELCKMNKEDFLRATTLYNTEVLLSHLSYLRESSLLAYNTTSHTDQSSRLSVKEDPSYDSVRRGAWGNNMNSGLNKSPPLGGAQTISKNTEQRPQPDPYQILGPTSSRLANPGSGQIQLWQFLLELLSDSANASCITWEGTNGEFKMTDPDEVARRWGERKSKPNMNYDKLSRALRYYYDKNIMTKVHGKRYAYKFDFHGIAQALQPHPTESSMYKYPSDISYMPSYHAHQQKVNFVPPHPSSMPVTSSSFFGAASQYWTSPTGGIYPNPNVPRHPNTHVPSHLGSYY
# In short: (§1)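 Human transcription factors carrying a GST fusion were produced in yeast, bound to glutathione beads, tagged with DNA barcodes and pooled together with a tag-only sample. Each pool was held with 200 nmole of a random double-stranded 16-mer DNA library in Tris/NaCl/DTT/glycerol buffer for 30 min at room temperature, then washed, crosslinked in 0.1% formaldehyde, proximity-ligated with BsaI/T4 ligase (1 h, 37 °C), PCR-amplified and sequenced on an Illumina NextSeq500. Binding signal is the read frequency of each hexamer for a given factor divided by its frequency in the tag-only sample.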
# ELK1 = target: T2, ELK1 (Homo sapiens, UniProt P19419 1-428); settings: protein: recombinant; tags: N-terminal GST; dsDNA, one strand shown
# T2 sequence: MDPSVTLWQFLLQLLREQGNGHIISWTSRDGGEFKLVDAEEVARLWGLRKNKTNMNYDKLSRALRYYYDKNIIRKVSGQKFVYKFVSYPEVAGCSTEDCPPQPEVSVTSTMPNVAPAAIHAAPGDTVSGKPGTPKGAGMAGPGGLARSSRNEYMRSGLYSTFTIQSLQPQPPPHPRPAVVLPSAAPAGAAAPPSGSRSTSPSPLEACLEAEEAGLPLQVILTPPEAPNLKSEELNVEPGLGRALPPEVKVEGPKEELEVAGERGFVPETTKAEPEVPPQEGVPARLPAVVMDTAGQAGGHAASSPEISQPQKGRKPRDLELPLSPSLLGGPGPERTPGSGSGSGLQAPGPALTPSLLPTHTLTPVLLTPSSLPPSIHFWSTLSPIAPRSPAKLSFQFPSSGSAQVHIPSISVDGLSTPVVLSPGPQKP
# In short: as §1
# GABPA = target: T3, GABPA (Homo sapiens, UniProt Q06546 1-454); settings: protein: recombinant; tags: N-terminal GST; dsDNA, one strand shown
# T3 sequence: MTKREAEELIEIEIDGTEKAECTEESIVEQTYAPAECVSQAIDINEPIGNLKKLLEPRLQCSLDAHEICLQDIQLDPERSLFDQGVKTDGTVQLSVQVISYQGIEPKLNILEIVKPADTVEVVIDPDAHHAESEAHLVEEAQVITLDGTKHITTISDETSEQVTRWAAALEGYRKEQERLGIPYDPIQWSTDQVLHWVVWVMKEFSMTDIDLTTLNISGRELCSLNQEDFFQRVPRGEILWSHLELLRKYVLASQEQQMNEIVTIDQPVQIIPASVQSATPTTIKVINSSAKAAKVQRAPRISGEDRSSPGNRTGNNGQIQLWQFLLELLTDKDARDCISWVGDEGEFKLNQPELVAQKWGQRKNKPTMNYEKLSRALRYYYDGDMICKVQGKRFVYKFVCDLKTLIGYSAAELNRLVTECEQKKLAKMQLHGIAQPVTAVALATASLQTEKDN
# In short: as §1
# ERG = target: T4, ERG (Homo sapiens, UniProt P11308 1-479); settings: protein: recombinant; tags: N-terminal GST; dsDNA, one strand shown
# T4 sequence: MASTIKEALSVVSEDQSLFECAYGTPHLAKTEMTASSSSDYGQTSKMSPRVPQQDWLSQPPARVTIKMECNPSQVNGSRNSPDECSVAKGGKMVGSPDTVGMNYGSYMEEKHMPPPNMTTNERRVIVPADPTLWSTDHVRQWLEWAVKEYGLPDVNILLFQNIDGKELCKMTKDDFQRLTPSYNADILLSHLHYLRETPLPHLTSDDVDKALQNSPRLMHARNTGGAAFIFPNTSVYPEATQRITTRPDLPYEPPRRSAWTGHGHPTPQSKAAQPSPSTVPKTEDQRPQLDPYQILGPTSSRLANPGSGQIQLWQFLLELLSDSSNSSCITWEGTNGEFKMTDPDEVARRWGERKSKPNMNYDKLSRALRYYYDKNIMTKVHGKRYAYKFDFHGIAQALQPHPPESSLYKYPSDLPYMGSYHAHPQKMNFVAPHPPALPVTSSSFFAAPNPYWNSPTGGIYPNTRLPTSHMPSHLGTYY
# In short: as §1
# ELF1 = ELF1 (Homo sapiens, UniProt P32519 1-619); settings: protein: recombinant; tags: N-terminal GST; dsDNA, one strand shown
# In short: as §1
# EHF = target: T5, EHF (Homo sapiens, UniProt Q9NZC4 1-300); settings: protein: recombinant; tags: N-terminal GST; dsDNA, one strand shown
# T5 sequence: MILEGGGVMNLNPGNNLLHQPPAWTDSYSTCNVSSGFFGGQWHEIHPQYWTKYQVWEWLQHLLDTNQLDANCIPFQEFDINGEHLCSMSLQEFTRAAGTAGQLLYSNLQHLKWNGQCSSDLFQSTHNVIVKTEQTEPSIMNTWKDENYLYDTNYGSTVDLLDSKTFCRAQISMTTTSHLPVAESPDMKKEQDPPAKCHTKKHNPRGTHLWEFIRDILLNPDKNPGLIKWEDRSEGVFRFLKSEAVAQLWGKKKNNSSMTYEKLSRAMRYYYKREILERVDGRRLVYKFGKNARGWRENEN
# In short: as §1
# SPI1 = SPI1 (Homo sapiens, UniProt P17947 1-270); settings: protein: recombinant; tags: N-terminal GST; dsDNA, one strand shown
# In short: as §1
# SPIB = SPIB (Homo sapiens, UniProt Q01892 1-262); settings: protein: recombinant; tags: N-terminal GST; dsDNA, one strand shown
# In short: as §1
# ELK3 = target: T6, ELK3 (Homo sapiens, UniProt P41970 1-407); settings: protein: recombinant; tags: N-terminal GST; dsDNA, one strand shown
# T6 sequence: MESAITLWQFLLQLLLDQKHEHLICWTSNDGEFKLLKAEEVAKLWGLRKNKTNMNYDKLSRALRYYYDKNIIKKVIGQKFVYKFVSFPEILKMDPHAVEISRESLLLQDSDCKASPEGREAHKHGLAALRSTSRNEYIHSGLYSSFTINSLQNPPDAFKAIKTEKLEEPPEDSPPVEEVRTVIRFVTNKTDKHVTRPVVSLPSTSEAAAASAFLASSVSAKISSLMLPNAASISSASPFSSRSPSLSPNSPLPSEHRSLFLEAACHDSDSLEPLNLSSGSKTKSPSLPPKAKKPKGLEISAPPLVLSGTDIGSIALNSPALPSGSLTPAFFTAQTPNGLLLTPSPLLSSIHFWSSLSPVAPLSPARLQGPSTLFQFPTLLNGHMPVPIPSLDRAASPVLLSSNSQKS
# In short: as §1
# FEV = target: T7, FEV (Homo sapiens, UniProt Q99581 1-238); settings: protein: recombinant; tags: N-terminal GST; dsDNA, one strand shown
# T7 sequence: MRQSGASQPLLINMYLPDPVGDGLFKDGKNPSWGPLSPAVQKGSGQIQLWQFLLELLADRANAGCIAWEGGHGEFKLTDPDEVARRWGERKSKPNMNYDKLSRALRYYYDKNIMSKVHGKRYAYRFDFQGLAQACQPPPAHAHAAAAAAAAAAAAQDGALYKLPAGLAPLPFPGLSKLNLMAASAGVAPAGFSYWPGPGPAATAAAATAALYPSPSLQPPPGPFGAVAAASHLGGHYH
# In short: as §1
# ETV5 = ETV5 (Homo sapiens, UniProt P41161 1-510); settings: protein: recombinant; tags: N-terminal GST; dsDNA, one strand shown
# In short: as §1
# HSF1 = HSF1 (Homo sapiens, UniProt Q00613 1-529); settings: protein: recombinant; tags: N-terminal GST; chain copies: 3; dsDNA, one strand shown
# In short: as §1
# SPIC = target: T8, SPIC (Homo sapiens, UniProt Q8N5J4 1-248); settings: protein: recombinant; tags: N-terminal GST; dsDNA, one strand shown
# T8 sequence: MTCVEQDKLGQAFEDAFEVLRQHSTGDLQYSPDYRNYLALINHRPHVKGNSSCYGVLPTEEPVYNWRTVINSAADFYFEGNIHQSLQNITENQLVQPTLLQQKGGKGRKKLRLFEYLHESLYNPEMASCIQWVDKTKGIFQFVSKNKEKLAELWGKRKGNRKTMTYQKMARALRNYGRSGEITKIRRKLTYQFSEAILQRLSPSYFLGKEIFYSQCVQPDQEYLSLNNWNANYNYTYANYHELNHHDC
# In short: as §1
# ELF4 = ELF4 (Homo sapiens, UniProt Q99607 1-663); settings: protein: recombinant; tags: N-terminal GST; dsDNA, one strand shown
# In short: as §1
# ELK4 = target: T9, ELK4 (Homo sapiens, UniProt P28324-2 1-405); settings: protein: recombinant; tags: N-terminal GST; dsDNA, one strand shown
# T9 sequence: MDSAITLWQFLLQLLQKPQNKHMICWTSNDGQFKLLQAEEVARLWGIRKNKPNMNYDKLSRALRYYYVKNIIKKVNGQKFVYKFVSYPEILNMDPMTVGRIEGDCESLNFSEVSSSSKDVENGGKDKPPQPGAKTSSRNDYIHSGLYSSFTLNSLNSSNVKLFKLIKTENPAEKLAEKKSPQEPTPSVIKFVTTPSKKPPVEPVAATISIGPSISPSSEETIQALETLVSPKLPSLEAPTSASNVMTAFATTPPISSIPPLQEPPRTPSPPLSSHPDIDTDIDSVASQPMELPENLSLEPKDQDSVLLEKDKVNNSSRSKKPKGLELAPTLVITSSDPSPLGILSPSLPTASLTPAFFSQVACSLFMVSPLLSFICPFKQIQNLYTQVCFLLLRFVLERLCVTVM
# In short: as §1
# ETV2 = target: T10, ETV2 (Homo sapiens, UniProt O00321 1-342); settings: protein: recombinant; tags: N-terminal GST; dsDNA, one strand shown
# T10 sequence: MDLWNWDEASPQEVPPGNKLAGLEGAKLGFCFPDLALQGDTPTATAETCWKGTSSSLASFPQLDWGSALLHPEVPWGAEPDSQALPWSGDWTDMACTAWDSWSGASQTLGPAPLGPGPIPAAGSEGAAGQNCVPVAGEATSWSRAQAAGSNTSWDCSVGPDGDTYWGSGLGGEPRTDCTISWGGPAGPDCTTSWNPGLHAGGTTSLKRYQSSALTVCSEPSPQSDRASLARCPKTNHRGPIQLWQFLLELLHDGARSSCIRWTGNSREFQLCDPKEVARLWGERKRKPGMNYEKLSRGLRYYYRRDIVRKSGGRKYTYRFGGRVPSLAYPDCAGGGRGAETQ
# In short: as §1
# ELF3 = target: T11, ELF3 (Homo sapiens, UniProt P78545 1-371); settings: protein: recombinant; tags: N-terminal GST; dsDNA, one strand shown
# T11 sequence: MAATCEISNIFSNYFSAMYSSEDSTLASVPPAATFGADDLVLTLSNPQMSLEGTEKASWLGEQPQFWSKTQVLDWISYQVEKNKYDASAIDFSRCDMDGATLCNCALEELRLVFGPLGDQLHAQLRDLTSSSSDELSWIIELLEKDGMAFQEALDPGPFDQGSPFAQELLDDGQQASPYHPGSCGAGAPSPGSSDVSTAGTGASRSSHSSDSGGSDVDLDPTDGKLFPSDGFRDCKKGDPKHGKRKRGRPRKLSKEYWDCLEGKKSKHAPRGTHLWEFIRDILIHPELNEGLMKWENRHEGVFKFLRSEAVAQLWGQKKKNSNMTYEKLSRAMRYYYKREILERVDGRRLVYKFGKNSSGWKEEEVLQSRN
# In short: as §1
# CRX = CRX (Homo sapiens, UniProt O43186 1-299); settings: protein: recombinant; tags: N-terminal GST; dsDNA, one strand shown
# In short: as §1
# ETV1 = ETV1 (Homo sapiens, UniProt P50549 1-477); settings: protein: recombinant; tags: N-terminal GST; dsDNA, one strand shown
# In short: as §1
# Sequence of HSF1 (Q00613 whole entry): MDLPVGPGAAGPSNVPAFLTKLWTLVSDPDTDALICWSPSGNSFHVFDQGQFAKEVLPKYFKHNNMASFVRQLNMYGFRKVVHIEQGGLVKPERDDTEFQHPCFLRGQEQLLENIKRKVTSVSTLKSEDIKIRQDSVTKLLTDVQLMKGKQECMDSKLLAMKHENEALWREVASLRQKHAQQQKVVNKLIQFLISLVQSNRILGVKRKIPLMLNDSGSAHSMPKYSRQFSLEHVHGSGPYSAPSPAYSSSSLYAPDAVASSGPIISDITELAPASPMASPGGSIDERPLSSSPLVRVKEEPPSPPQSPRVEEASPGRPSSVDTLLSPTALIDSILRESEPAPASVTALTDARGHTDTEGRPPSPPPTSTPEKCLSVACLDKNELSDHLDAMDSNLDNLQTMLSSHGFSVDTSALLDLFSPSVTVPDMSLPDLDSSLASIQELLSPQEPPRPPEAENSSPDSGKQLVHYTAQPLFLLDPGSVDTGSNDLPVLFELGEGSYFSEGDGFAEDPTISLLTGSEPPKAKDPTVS
# Sequence of SPIB (Q01892 whole entry): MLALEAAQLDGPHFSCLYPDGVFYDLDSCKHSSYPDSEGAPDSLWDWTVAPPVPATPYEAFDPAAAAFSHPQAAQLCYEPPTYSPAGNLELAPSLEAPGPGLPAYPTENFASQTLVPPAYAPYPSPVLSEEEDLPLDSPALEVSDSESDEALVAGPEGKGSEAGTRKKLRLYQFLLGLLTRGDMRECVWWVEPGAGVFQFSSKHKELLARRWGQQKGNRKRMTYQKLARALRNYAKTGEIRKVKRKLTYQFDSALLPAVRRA
# Sequence of ETV5 (P41161 whole entry): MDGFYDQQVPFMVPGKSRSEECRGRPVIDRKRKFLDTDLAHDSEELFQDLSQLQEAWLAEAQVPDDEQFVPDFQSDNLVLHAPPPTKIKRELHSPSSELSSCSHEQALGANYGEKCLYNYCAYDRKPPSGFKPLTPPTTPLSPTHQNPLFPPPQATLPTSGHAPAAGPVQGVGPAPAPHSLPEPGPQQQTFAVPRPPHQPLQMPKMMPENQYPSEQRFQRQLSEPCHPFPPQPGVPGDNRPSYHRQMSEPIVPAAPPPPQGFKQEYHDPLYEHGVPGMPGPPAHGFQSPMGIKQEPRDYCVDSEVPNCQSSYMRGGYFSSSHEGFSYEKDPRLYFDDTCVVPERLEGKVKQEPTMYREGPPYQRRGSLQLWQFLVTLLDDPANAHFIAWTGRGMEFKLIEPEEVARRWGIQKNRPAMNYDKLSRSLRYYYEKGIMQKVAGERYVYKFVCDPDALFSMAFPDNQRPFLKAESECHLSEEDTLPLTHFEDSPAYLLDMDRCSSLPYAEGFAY
# Sequence of ELF4 (Q99607 whole entry): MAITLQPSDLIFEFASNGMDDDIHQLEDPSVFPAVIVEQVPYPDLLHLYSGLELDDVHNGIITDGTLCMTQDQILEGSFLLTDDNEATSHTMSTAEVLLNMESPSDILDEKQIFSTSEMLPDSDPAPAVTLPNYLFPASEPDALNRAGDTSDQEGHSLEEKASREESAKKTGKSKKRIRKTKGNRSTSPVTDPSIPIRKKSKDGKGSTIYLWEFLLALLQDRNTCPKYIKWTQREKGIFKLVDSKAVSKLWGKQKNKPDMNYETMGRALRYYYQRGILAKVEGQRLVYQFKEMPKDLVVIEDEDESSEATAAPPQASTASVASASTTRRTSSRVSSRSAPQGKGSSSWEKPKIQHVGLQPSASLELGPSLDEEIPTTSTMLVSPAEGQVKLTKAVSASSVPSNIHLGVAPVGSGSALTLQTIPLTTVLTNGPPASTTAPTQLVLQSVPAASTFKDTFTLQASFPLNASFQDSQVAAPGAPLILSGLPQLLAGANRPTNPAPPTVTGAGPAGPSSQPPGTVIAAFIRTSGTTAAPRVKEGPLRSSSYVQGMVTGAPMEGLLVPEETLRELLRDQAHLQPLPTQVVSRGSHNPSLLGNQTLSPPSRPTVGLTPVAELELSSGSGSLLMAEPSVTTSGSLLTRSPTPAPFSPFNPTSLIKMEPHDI
# Sequence of ELF1 (P32519 whole entry): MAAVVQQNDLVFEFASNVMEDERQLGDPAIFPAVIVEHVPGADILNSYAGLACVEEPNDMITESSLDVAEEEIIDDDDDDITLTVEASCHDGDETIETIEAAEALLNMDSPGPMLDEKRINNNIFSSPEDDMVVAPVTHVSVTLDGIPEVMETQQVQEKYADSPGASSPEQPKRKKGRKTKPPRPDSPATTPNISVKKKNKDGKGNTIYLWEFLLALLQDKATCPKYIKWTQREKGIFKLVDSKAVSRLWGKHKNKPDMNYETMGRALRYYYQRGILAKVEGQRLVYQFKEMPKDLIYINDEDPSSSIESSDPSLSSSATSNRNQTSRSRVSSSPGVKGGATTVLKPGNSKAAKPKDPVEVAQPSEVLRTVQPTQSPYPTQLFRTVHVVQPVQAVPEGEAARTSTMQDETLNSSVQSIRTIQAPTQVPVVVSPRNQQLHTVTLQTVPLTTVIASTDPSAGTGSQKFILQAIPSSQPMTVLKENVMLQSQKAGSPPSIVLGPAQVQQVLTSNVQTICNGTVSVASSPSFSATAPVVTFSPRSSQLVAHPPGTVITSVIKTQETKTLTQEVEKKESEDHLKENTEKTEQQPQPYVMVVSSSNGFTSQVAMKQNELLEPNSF
# Sequence of ETV1 (P50549 whole entry): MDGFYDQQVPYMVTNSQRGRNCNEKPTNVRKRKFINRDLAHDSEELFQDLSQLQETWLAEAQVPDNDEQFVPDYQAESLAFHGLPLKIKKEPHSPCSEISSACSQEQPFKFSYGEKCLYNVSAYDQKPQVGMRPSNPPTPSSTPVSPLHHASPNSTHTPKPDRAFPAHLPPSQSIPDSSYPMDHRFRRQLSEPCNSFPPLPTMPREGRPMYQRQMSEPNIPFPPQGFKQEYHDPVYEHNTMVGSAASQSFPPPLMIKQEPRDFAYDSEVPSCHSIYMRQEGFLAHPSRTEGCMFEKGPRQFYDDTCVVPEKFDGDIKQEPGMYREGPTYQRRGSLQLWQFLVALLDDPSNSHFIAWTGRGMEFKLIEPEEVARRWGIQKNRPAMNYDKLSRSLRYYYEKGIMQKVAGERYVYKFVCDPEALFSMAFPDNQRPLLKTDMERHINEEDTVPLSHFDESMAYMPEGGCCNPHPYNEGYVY
# Sequence of CRX (O43186 whole entry): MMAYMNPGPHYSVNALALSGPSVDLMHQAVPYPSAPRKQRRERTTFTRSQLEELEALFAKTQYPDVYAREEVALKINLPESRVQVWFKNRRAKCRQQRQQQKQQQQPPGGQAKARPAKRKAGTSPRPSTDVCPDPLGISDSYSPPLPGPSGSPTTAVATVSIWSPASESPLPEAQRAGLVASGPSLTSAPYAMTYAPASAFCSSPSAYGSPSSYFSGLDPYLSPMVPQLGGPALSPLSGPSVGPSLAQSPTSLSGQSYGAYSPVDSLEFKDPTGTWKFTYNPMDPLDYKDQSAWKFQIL
sequence,measurement,setting,value
CCTAAA,binding signal,FLI1,"1.35 fold enrichment (6-mer frequency, TF over GST control)"
same,binding signal,ELK1,"1.26 fold enrichment (6-mer frequency, TF over GST control)"
same,binding signal,GABPA,"1.25 fold enrichment (6-mer frequency, TF over GST control)"
same,binding signal,ERG,"1.37 fold enrichment (6-mer frequency, TF over GST control)"
same,binding signal,ELF1,"1.34 fold enrichment (6-mer frequency, TF over GST control)"
same,binding signal,EHF,"1.28 fold enrichment (6-mer frequency, TF over GST control)"
same,binding signal,SPI1,"1.25 fold enrichment (6-mer frequency, TF over GST control)"
same,binding signal,SPIB,"1.26 fold enrichment (6-mer frequency, TF over GST control)"
same,binding signal,ELK3,"1.4 fold enrichment (6-mer frequency, TF over GST control)"
same,binding signal,FEV,"1.27 fold enrichment (6-mer frequency, TF over GST control)"
same,binding signal,ETV5,"1.33 fold enrichment (6-mer frequency, TF over GST control)"
same,binding signal,HSF1,"1.37 fold enrichment (6-mer frequency, TF over GST control)"
same,binding signal,SPIC,"1.32 fold enrichment (6-mer frequency, TF over GST control)"
same,binding signal,ELF4,"1.35 fold enrichment (6-mer frequency, TF over GST control)"
same,binding signal,ELK4,"1.29 fold enrichment (6-mer frequency, TF over GST control)"
same,binding signal,ETV2,"1.25 fold enrichment (6-mer frequency, TF over GST control)"
same,binding signal,ELF3,"1.4 fold enrichment (6-mer frequency, TF over GST control)"
same,binding signal,CRX,"1.61 fold enrichment (6-mer frequency, TF over GST control)"
same,binding signal,ETV1,"1.31 fold enrichment (6-mer frequency, TF over GST control)"
